Screens: PubChem, University of Kansas High Throughput Screening Laboratory
This is one part of a sample in which hits are shown more often than they occur.
Pf apPOL inh: Pf-apPOL inhibitors, biochemical, fluorescence; inhibition, % at 10 µM; Plasmodium falciparum apicoplast DNA polymerase (apPOL); 210,000 compounds, 0.25% hits; Recombinant Pf-apPOL, molecular beacon fluorescence, 1.5 h
mHTT CaM bind: mutant huntingtin-calmodulin interaction inhibitors – biochemical, AlphaScreen, primary screen. P42858. AlphaScreen His-mHTT/GST-CaM binding, luminescence. inhibition, % at 15 µM. 190,000 compounds, 3.6% hits. AID 1671202, 2021;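 also: 0% = both proteins with DMSO and 100% = one protein alone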
Target sequence (P42858 whole entry, looked up, stated change not applied): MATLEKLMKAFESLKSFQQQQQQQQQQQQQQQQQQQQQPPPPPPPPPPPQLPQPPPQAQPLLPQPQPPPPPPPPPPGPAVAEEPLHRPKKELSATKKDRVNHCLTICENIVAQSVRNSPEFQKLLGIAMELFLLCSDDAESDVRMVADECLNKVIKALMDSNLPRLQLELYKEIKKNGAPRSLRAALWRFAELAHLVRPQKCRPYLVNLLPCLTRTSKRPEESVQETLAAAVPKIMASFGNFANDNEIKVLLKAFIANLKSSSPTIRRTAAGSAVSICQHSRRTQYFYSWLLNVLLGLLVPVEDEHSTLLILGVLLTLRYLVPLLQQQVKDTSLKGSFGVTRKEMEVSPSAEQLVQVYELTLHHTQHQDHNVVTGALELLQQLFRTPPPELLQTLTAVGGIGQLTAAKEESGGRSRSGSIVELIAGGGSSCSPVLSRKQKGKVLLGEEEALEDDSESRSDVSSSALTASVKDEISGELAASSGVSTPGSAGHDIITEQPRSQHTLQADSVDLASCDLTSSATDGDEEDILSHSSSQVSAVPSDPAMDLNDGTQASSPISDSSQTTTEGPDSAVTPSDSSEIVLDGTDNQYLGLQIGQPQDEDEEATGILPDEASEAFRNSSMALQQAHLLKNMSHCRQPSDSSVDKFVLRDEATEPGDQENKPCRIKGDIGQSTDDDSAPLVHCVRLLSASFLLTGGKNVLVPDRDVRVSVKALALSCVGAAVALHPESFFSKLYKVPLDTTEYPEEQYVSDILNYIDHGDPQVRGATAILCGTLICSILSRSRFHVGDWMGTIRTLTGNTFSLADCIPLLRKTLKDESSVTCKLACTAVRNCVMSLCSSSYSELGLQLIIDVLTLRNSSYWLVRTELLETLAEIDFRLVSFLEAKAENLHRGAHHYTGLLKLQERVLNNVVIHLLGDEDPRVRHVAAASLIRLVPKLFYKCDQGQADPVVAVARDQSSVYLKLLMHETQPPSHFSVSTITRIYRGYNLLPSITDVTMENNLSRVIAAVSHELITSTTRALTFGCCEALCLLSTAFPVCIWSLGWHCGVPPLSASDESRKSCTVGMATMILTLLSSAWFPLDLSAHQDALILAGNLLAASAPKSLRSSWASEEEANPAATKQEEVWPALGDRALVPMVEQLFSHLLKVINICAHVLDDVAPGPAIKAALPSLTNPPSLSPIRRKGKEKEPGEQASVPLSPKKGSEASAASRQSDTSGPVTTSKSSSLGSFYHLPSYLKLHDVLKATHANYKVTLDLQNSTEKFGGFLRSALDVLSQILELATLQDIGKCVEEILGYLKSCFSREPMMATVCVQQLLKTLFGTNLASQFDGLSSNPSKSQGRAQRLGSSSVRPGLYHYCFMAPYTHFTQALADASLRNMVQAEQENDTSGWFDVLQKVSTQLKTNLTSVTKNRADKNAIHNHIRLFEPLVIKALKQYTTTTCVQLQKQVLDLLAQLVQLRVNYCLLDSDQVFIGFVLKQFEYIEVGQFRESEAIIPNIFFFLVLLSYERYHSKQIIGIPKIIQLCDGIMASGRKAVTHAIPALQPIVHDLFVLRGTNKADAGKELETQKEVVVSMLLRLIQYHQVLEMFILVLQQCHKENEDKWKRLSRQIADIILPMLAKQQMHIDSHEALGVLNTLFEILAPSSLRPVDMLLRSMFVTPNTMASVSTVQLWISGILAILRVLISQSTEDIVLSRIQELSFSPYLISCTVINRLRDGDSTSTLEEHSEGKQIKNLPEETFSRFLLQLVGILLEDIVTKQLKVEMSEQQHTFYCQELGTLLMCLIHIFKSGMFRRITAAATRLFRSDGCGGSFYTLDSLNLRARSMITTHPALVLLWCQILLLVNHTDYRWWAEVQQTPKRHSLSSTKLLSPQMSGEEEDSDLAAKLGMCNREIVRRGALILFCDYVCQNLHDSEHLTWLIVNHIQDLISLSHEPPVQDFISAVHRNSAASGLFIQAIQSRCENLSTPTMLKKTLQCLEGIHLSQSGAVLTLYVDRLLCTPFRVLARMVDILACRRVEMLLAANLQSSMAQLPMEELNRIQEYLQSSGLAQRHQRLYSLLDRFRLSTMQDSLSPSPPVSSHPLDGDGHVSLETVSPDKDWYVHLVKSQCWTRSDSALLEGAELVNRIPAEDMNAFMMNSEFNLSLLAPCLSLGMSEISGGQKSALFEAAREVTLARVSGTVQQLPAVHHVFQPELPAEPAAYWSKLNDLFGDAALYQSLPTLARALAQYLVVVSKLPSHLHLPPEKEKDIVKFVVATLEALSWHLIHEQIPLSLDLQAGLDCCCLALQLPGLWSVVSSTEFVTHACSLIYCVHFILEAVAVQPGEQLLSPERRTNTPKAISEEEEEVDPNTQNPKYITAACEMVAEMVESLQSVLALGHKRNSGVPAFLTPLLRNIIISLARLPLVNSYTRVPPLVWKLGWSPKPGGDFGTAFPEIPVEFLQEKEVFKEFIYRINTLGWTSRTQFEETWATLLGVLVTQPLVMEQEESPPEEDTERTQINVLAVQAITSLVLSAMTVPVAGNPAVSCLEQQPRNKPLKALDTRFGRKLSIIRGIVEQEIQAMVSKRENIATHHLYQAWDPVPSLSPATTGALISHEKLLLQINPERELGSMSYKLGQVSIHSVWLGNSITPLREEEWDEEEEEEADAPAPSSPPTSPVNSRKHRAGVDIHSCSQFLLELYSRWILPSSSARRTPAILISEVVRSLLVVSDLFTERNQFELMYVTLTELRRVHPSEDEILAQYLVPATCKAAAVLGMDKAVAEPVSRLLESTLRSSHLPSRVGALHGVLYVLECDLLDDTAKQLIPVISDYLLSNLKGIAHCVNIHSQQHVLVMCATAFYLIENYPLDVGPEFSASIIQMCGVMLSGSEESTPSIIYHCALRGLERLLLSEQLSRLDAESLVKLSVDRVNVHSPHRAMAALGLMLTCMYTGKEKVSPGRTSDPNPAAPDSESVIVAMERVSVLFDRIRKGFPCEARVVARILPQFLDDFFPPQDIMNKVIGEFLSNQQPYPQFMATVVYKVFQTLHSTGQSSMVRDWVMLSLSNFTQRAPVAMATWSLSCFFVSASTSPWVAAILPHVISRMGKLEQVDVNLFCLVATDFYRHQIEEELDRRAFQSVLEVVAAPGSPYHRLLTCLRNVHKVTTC
Numbers without * were called inactive. Rule as the data show it: active = inhibition above about 50%; inactive = the rest.

Screening CN(CCc1ccncc1)C(=O)c1ccc(N2CCNC(c3ccccc3)C2)nc1 (centres undefined) returned Pf apPOL inh 1.9 and mHTT CaM bind 9.7.
`Cc1ccc2oc(-c3ccc(C)c(NC(=O)Cc4ccccc4)c3)nc2c1` gave Pf apPOL inh -0.7 and mHTT CaM bind 2.2.
For O=C(c1ccco1)N1CCCC(c2ccnc(-c3ccccc3)n2)C1 (centres undefined) the results were Pf apPOL inh -1.5 and mHTT CaM bind 61.1*.
`O=C1/C(=C/c2cccnc2)CN(Cc2ccccc2)C/C1=C\c1cccnc1` gave Pf apPOL inh -5.7 and mHTT CaM bind 14.0.
CC(=O)Nc1ccc(NC2=CC(=NS(=O)(=O)c3ccc(C)cc3)c3ccccc3C2=O)cc1 was read as Pf apPOL inh -0.9 and mHTT CaM bind 39.0.
For CCC(=O)N1CCCC(c2ccnc(Nc3cccc(C)c3)n2)C1 (centres undefined) the results were Pf apPOL inh -4.9 and mHTT CaM bind 56.6*.
COc1ccc(C2=NN(C(=O)CN3CCOCC3)C(c3ccccc3Cl)C2)cc1 (centres undefined) was read as Pf apPOL inh -4.8 and mHTT CaM bind 20.8.
For Cc1cc2c(cc1[N+](=O)[O-])OCCO2 the results were Pf apPOL inh -1.2.
`O=C(c1cc2ccccc2o1)N1CCN(c2ccc([N+](=O)[O-])c(NCc3ccco3)c2)CC1` gave Pf apPOL inh -10.1 and mHTT CaM bind 24.9.
CCCc1nnsc1C(=O)Nc1nc2c(s1)COCC2 was read as Pf apPOL inh -5.0 and mHTT CaM bind -7.9.
For N#Cc1c(N)nc(SCC(=O)c2ccc(Br)cc2)c(C#N)c1-c1ccccc1 the results were Pf apPOL inh -12.2 and mHTT CaM bind -8.0.
For COc1ccc(C2CC(C(F)(F)F)n3ncc(C(=O)N4CCOCC4)c3N2)cc1OC (centres undefined) the results were Pf apPOL inh 3.8 and mHTT CaM bind 7.0.
COC(=O)C(C)NC(=O)N1CCC2(CC1)Nc1cc(F)ccc1-n1cccc12 (centres undefined) was read as Pf apPOL inh 3.5 and mHTT CaM bind 37.9.
For CCC(=O)N1CCc2c(c(COCc3ccc(C)cc3)nn2C)C1 the results were Pf apPOL inh -2.3 and mHTT CaM bind 13.9.
`O=[N+]([O-])c1ccccc1S(=O)(=O)Nc1ccc(Nc2ccccc2)cc1` gave Pf apPOL inh -5.8 and mHTT CaM bind 90.4*.
For COc1ccc(CNC(=O)C2CCCN(c3nccnc3Oc3ccccc3)C2)cc1OC (centres undefined) the results were Pf apPOL inh -3.8 and mHTT CaM bind 9.4.
Screening Cc1cc(Cl)ccc1OCC(O)CN1CCN(c2ccccc2)CC1 (centres undefined) returned Pf apPOL inh -4.4 and mHTT CaM bind 93.4*.
CC(C)(C)OC(=O)Cn1c2ccccc2c2cc(N)ccc21 was read as Pf apPOL inh -4.3 and mHTT CaM bind 73.2*.
For COc1ccc(C=Nc2ccc(C(N)=O)cc2)cc1O the results were Pf apPOL inh -1.3 and mHTT CaM bind -4.0.
For CCN(CC)CCNC(=O)c1c(O)c2cc(F)cc3c2n(c1=O)C(C)CC3 (centres undefined) the results were Pf apPOL inh -77.6 and mHTT CaM bind 61.0*.
Screening NC(CN1CCSCC1)=NOC(=O)c1cccs1 returned Pf apPOL inh -9.8.
For N#CCC[C@H]1CC[C@]2(CCCN(Cc3ccccc3)C2)O1 the results were Pf apPOL inh -3.9 and mHTT CaM bind -5.1.
For Cc1cc2n(c1)CCn1c(C)ccc1-2 the results were Pf apPOL inh 41.9 and mHTT CaM bind 92.9*.
O=S(=O)(O)c1cc(I)c(O)c2ncccc12 was read as Pf apPOL inh -194.2 and mHTT CaM bind 100.3*.
COCCNC(=O)C1COC2(CCCCC2)N1C(=O)c1cccc(Cl)c1 (centres undefined) was read as Pf apPOL inh -3.1 and mHTT CaM bind 0.7.
`COc1cscc1C(=O)NNC(=O)c1ccc(Cl)cc1` gave Pf apPOL inh -16.1.
For CCOC(=O)C=C(C)NN=C(c1ccccc1)c1ccccc1 the results were Pf apPOL inh -6.9.
For O=[N+]([O-])c1cccc2c1NC(c1ccc(Br)cc1)C1CC=CC21 (centres undefined) the results were Pf apPOL inh 1.1 and mHTT CaM bind 82.0*.
Screening O=C(Nc1cccc2cccnc12)c1ccc(-n2ccnc2)nn1 returned Pf apPOL inh 5.4 and mHTT CaM bind 61.0*.
O=C(O)c1ccc(-c2nc3ccc(-c4ccc5nc(-c6ccc(C(=O)O)cc6)[nH]c5c4)cc3[nH]2)cc1 was read as Pf apPOL inh 85.7*.
`Cn1cc(-c2nc(C(=O)NCc3ccc(F)c(Cl)c3)cs2)c2cccnc21` gave Pf apPOL inh 2.1 and mHTT CaM bind 100.2*.
Screening CSC(=CC(=O)c1sc2scc(C)c2c1C)SC returned Pf apPOL inh -7.7.
`Cc1ccc(CNC(=O)c2cc3n(n2)CCCN(Cc2cccc(C)c2)C3=O)cc1` gave Pf apPOL inh -2.4 and mHTT CaM bind -1.0.
`C=C(C)CN(CC)C(=O)C1CCN(Cc2ccc(OCc3ccccc3)c(OC)c2)CC1` gave Pf apPOL inh 8.5 and mHTT CaM bind 23.9.
O=C(CSc1nc(-c2ccccc2)cc(-c2ccccc2)n1)N=C1NC(=O)CS1 was read as Pf apPOL inh 8.0 and mHTT CaM bind 61.0*.
O=C(c1cccc(F)c1)N1CCC(CCOc2cccc(F)c2)CC1 was read as Pf apPOL inh -3.9 and mHTT CaM bind -17.7.
CC1=NN(c2ccc(Cl)c(Cl)c2)C(=O)/C1=C/c1ccccc1 was read as Pf apPOL inh -3.3 and mHTT CaM bind 15.0.
Screening CC1=CC(=O)C(C(C)C)=C/C1=N\OC(=O)c1ccc(C)cc1 returned Pf apPOL inh -5.5 and mHTT CaM bind inactive.
`Cc1ccc(C)n1-c1ccc(C(=O)NN)c(Cl)c1` gave Pf apPOL inh 1.7 and mHTT CaM bind 31.2.
c1ccc2c3c([nH]c2c1)CN(Cc1ccc2c(c1)OCO2)CC3 was read as Pf apPOL inh -2.3 and mHTT CaM bind 29.2.
N#CC1=C(N)Oc2nc(C(F)(F)F)[nH]c2C1c1cccnc1 (centres undefined) was read as Pf apPOL inh -5.5 and mHTT CaM bind -1.0.
CCOc1ccccc1NC(=O)c1c(NCc2ccccn2)sc2c1CCC(C)C2 (centres undefined) was read as Pf apPOL inh -17.4 and mHTT CaM bind 20.0.
`CN(C)c1ccc(Nc2nc(-c3ccncc3)cs2)cc1` gave Pf apPOL inh -0.7 and mHTT CaM bind 38.9.
For C=CCSc1nnc2c(n1)OC(c1ccc(F)cc1)N(C(C)=O)c1ccccc1-2 (centres undefined) the results were Pf apPOL inh -13.2 and mHTT CaM bind 28.0.
Cc1cc(Cl)c(OCCCN2CCOCC2)c(Br)c1 was read as Pf apPOL inh -5.2 and mHTT CaM bind -3.2.
Screening COCCCNC(=O)c1cnn2c(C)c(Cc3ccc(Cl)cc3)c(C)nc12 returned Pf apPOL inh -13.8 and mHTT CaM bind 90.0*.
`Cc1cccc(C2CCCN2C(=O)c2ccco2)c1` (centres undefined) gave Pf apPOL inh -4.7 and mHTT CaM bind 8.9.
O=C1CC(c2ccccc2Cl)CC2=C1C(c1ccc(F)cc1)Nc1ccccc1N2 (centres undefined) was read as Pf apPOL inh -1.8 and mHTT CaM bind 57.0*.
Screening N#Cc1c(N)nc(SCC(=O)c2ccc(O)c(O)c2)c(C#N)c1-c1ccc(O)cc1 returned Pf apPOL inh 27.3 and mHTT CaM bind 31.0.
